The whole screen tested about 69,000 compounds, of which about 8,600 (12%) showed an effect of 50% or more. What follows is part of a selection rich in strong results, with near analogues and random picks from the rest.
System: Plasmodium berghei
Test: Screen against P. berghei liver stage (PbLuc), transformed with Luciferase, at 10uM
Assay type: functional, HepG2
Details: tested at 10 uM

SMILES	INHIBITION
CCCS(=O)(=O)N1CCC(NC(=O)c2ccc(C)s2)CC1	-19.3%
COCCO[C@H]1CCN(C(=O)c2ccsc2)[C@H]1Cc1cnn(C)c1	-17.9%
Cc1ccccc1OC(C(=O)N1CCC2(CC1)CN(C)C(=O)O2)C(C)C (stereo not drawn)	41.5%
CN1CCCC1CNC(=O)CCOc1ccc(Br)cc1 (stereo not drawn)	22.983%
O=S(=O)(c1cccc(F)c1)N1CC[C@H]2[C@H]1CCN2c1ncccn1	-12.4%
CCCn1cc2c(C(F)F)cc(SCC(=O)O)nc2n1	32.3%
O=C(NCC1CC1)c1nc(COc2ccc3c(c2)OCO3)no1	-12.6%
Cc1cnn(C2CN(CC(O)c3ccccc3)C2)c1 (stereo not drawn)	29%
O=c1[nH]c2c(c(=O)n1C1CCCCC1)CCC2Nc1ccccc1Cl (stereo not drawn)	80.5%
CC(C)COC(=O)N1CCCN(C(C)c2nnc(CC(C)C)o2)CC1 (stereo not drawn)	4.22%
Clc1cccc(C[C@@H]2NCCC[C@@H]2Nc2cccc(Cl)c2)c1	92.6%
Cc1ccc(CN(C)C(=O)C(C)n2ccnc2C(C)C)o1 (stereo not drawn)	33%
O=C1NCCCCC1NC(=O)N1CCCc2cc(F)ccc21 (stereo not drawn)	58.9%
Cc1nccn1-c1ccc(NC(=O)C2CCCN2Cc2c[nH]cn2)cc1 (stereo not drawn)	36.2%
CCOc1cc(=O)n2c(c1C(=O)OCc1ccc(C)cc1)CCCC2	32.2%
CN1CCC(N2CC[C@@H]3[C@@H](CCC(=O)N3CCC3=CCCCC3)C2)CC1	33.9%
c1ccc(CCN2C[C@@H]3OCCN(c4ncccn4)[C@@H]3C2)cc1	76.5%
NC(=O)N1CCCN(CCc2nc(-c3cccc(Cl)c3)no2)CC1	2.22%
Cc1nccc([C@H]2C[C@@H]3CCN(S(C)(=O)=O)C[C@H]3O2)n1	33.2%
Cc1nccnc1N1Cc2cnn(Cc3ccc(F)cc3)c2C1	39.1%
Cc1ccc(CNCc2cc(Br)c3c(c2)OCO3)cc1	45.4%
Cc1ccc(SC2CCCC2)c(C(=O)NCCc2n[nH]c(=O)[nH]2)c1	49.9%
CCCc1cncnc1N1CCC(NCc2ccc(O)cc2)CC1	29.9%

SMILES	INHIBITION
CCCc1nnc(NC(=O)N2CCCC(NC(C)=O)C2)s1 (stereo not drawn)	17%
Cn1ccnc1CN1CCc2c(COCC3CC3)nn(C)c2C1	38.5%
O=C1NC2(CCNCC2)CC1c1cccnc1 (stereo not drawn)	52.3%
CCCN1CCC(c2nc3ccc(-c4ccncc4)cn3n2)CC1	16.8%
CC(C)CNC(=O)Nc1cccc(OCC#N)c1	-8.4%
O=C(N[C@@H]1CN[C@@H]2CCCO[C@@H]21)c1cscn1	11.4%
Fc1cnc(NCC2Cn3nnc(-c4ccccc4)c3CO2)nc1 (stereo not drawn)	50.9%
CC(=O)N1CC[C@H]2[C@H](C[C@@H](Cn3cncn3)N2c2nccs2)C1	85.4%
Cc1nnsc1CN(C)Cc1ccc(C(=O)Nc2sccc2C#N)cc1	55.4%
CCCOc1ccc(CN)c(OC(F)F)c1	45.2%
CCC(C#N)NC(=O)c1sccc1OC (stereo not drawn)	26.4%
O=C1CCC(C(=O)NCc2nn(-c3ccccc3)c3c2CCC3)CN1 (stereo not drawn)	41.9%
CCc1nc(C2CCCN(C(=O)c3cc(C(C)C)[nH]n3)C2)no1 (stereo not drawn)	21.6%
CCn1nc(C)c(S(=O)(=O)Nc2cccc(C(=O)O)c2C)c1C	62.4%
CCN(Cc1cc(F)ccc1Cl)C1CCS(=O)(=O)C1 (stereo not drawn)	12.1%
NC(=O)CN1CCCC(c2ccnc(Nc3ncccn3)c2)C1 (stereo not drawn)	37.55%
CC(C)=CCN1CCN(C(=O)C2CCS(=O)(=O)C2)CC1 (stereo not drawn)	8.4%
CC(=O)N1CCc2ncn(C)c2C1C(=O)N1CCCC1 (stereo not drawn)	45.8%
CCOc1ccc(Cl)c(C(=O)N2CCN(c3cnccn3)CC2)n1	52.7%
Cc1cccc(C)c1OCCNC(=O)CN1CCN(C)CC1C (stereo not drawn)	-17.7%
NS(=O)(=O)CCN1CCN(c2cc(F)ccc2F)CC1	-6.51%
CCn1cnnc1CNS(=O)(=O)N1CCCC1c1ccco1 (stereo not drawn)	-120%
Cc1ccc(N2CCCC(N(C)c3nn4cc(C)nc4s3)C2)nn1 (stereo not drawn)	-21.9%

SMILES	INHIBITION
CC(C)NC(=O)N1CCCC2(CCN(c3ccsc3)C2=O)C1 (stereo not drawn)	-4.82%
CCC(CC)c1cc(CNC(=O)N2CCCC(C(=O)NC)C2)on1 (stereo not drawn)	64.6%
c1cc2c(cc1CN1CCN(Cc3noc(C4CC4)n3)CC1)OCO2	-28%
Cc1cc(N2CCC(N(C)C(=O)c3ccccc3)CC2)nc(C)n1	2.3%
Cc1nsc(N2CCN(C(=O)Nc3cccc(C#N)c3)CC2)n1	37.2%
Cc1ccc(CNC(=O)Nc2nncs2)cn1	27.4%
CCC(CCNC(=O)c1cc(C2CC2)nc2c1cnn2C)n1cccn1 (stereo not drawn)	9.55%
Cc1nn(C)c2nc(NC3CCNCC3)sc12	10.7%
Cn1ccc(C(=O)N2CCC[C@]3(C[C@@H](OCc4ccccn4)CO3)C2)n1	40.9%
COc1cccc(C(=O)N2CCc3ncnc(C)c3CC2)c1	-34.9%
CC(C)CNC(=O)C1(Cc2ccccc2-c2ccccc2)CCNC1 (stereo not drawn)	47.2%
Cc1nccc(C2CCCCN2Cc2ccc(F)cc2)n1 (stereo not drawn)	41.2%
O=C(NCc1nc(C2CC2)no1)N1CCOC(c2cccc(F)c2)C1 (stereo not drawn)	53.6%
COc1cc(CNCC(O)c2ccc(F)cc2F)cc2c1OCO2 (stereo not drawn)	0.914%
Cc1ccc(C(=O)Nc2ccc(N(C)C)cn2)n1C	-75.9%
Cc1nc(C2CCCN(C(=O)c3ccc(Cl)cn3)C2)no1 (stereo not drawn)	-2.53%
Cc1cnc(N2C[C@@H]3C[C@H](C(=O)N(C)C)[C@H](C2)O3)nc1	17.3%
Cc1cnn(CC2CCCN2Cc2nccn2C)c1 (stereo not drawn)	41.2%
O=C1N(CC2CC2)CCC12CCN(CC1CC1)CC2	21.7%
O=C(NCCC1CCCCO1)c1cc(COc2cncc(Cl)c2)on1 (stereo not drawn)	59.3%
Cc1cnn(CC2CCCN2c2ccc(C#N)cn2)c1 (stereo not drawn)	-16%
COCCn1c2c(ccc1=O)CC(NCc1cnn(C)c1)CC2 (stereo not drawn)	55.7%

Reference: ChEMBL document CHEMBL4513216, “Probing the Open Global Health Chemical Diversity Library for Multistage-Active Starting Points for Next-Generation Antimalarials” (ACS Infect Dis, 2020)
